The values below come from PubChem BioAssay AID463173 (ICCB-Longwood Screening Facility, Harvard Medical School, 2010).

Out of some 52,000 compounds screened, about 4,300 (8.3%) were called active. Cut-off read from the data, not from the text of the source: active = survival mostly below about 52% (no sharp cut-off); inactive = mostly above about 56%. Shown is part of a subset that was picked to be rich in actives.

The assay concerns DeltatarO mutant. Description: S. aureus survival, RN4220 and DeltatarO strains – OD600, teichoic acid synthesis inhibitors, primary screen (AID 463173). The following applies: S. aureus RN4220 wild type/DeltatarO growth, OD600, 18 h, hits give low values, screened at 18.75 µg/mL (by protocol).
For the molecule `Cc1ccc(C)c(NC(=O)c2ccc(CN3CC(=O)N4CCCCC4C3=O)cc2)c1` (centres undefined), the survival was 54% (inactive).

Regarding `Fc1ccc(CNCc2ccccc2)cc1`, the survival is 99% (inactive).

Take `Cc1ccc(NC(=O)CSc2nnc(C)c(=O)[nH]2)cc1`: the survival is 70% (inactive).

For the molecule `O=C(NCCCc1ccccc1)C1CCN(C(=O)N2CCOc3ccc(Cl)cc32)CC1`, the survival was 46% (active).

Consider `O=C(Cn1c(=O)n2nc(-c3cccc(F)c3)nc2c2ccccc21)N1CCN(c2ccccc2F)CC1`, for which the survival was 116% (inactive).

In the case of `C=CCc1c(C)nc2nc(SCC(=O)Nc3ccc(C)c(C)c3)nn2c1C`, the survival was 75% (inactive).

Turning to `CCOc1ccc(OCC)c(NC(=O)c2cnc(SC)nc2-c2ccccc2)c1`, the survival was 32% (active).

For the molecule `CCNC(=O)CC1C(=O)N(c2ccc(C)cc2)C(=O)N1CCC(C)C` (centres undefined), the survival was 91% (inactive).

With `COc1ccc(NC(=O)c2c(C)oc3ccc(O)c(CN4CCN(Cc5ccccc5)CC4)c23)cc1`, the survival was 56% (inactive).

For the molecule `CC(C)(C)c1ccc(S(=O)(=O)Nc2ccc(O)c(Sc3nc4ccccc4s3)c2)cc1`, the survival is -4% (active).

As to `O=C(CN1C(=O)COc2ccc(S(=O)(=O)N3CCOCC3)cc21)Nc1ccc(F)c(Cl)c1`, the survival was 106% (inactive).

For the molecule `Cc1ccc(CN2CCSc3ccc(C(=O)N4CCN(c5cc(C)ccc5C)CC4)cc32)cc1`, the survival was 25% (active).

For `COC(=O)c1ccccc1NC(=O)Cn1c(=O)cc(-c2ccccc2)c2c(C)nn(C)c21`, the survival is 89% (inactive).

Turning to `CCOc1ccccc1CNC(=O)c1ccc(NC(=O)N2CCSc3ncccc32)cc1`, the survival is 79% (inactive).

`Cc1ccc(NCc2cccn2-c2nnc(N3CCC(C(=O)NCCc4ccccc4)CC3)s2)cc1`: the survival was 68% (inactive).

In the case of `COc1ccc(OCC(=O)N(Cc2cccs2)c2ccc(OC)cc2)cc1`, the survival is 66% (inactive).

Consider `Cc1ccccc1-c1ccnc2c(-c3ccc(F)cc3)c(C)nn12`, for which the survival was 6% (active).

Consider `COc1ccc(C2=NN(CC(=O)NCCCN(C)c3ccccc3)C(=O)CC2)cc1`, for which the survival is 116% (inactive).

For `CC(NC(=O)c1cc2ccccn2n1)c1ccccc1` (centres undefined), the survival was 75% (inactive).

As for `COc1ccc(-c2cc(C(=O)Nc3c(C)nn(Cc4ccc(F)cc4)c3C)no2)cc1OC`, the survival was 59% (inactive).

`Cc1cccc(OCC(=O)Nc2nnc(S(=O)(=O)N3CCc4ccccc43)s2)c1`: the survival is 16% (active).

For the molecule `Cc1cc(C)c2oc(C(=O)Nc3nc4ccc(Cl)cc4s3)cc(=O)c2c1`, the survival is 61% (inactive).

Consider `COC(=O)CSc1nnc(-c2ccccc2)n1C`, for which the survival is 97% (inactive).

On to `Cc1nnc(SCc2ccccc2)n1N`, for which the survival is 61% (active).

Take `CCOC(=O)CNc1c(-c2ccc(OC)cc2)nc2ccc(Cl)cn12`: the survival was 58% (inactive).

Consider `Cc1ccc(C)c(OCCn2c(-c3ccc(Cl)cc3)nc3ccccc3c2=O)c1C`, for which the survival is 73% (inactive).

With `Cc1ccc(C)c(N2CCN(c3nc4ccccc4n4c(C)nnc34)CC2)c1`, the survival is 77% (inactive).

Take `COc1cc(NC(=O)Cn2nc(Cc3cccnc3)c3ccccc3c2=O)cc(OC)c1OC`: the survival is 71% (inactive).

Turning to `COc1cccc(CN(C(=O)c2oc3ccc(Br)cc3c2C)C2CCS(=O)(=O)C2)c1` (centres undefined), the survival is 40% (active).

With `CC1CCCCN1CCCNC(=O)c1ccc2c(c1)sc1nc(-c3ccc(F)cc3)cn12` (centres undefined), the survival was 29% (active).

Take `CC(C)Cc1nn2c(=O)cc(COC(=O)c3ccccc3NC(=O)C3CCCCC3)nc2s1`: the survival is 81% (inactive).

Consider `CCS(=O)(=O)c1ncc(Cl)c(C(=O)Nc2c(C(=O)c3ccc(C)cc3)oc3ccccc23)n1`, for which the survival is 50% (active).

In the case of `Cc1oc(-c2ccc(C(=O)Nc3ccccc3F)cc2)nc1COc1ccccc1`, the survival is 94% (inactive).

`Cc1cccc(C(=O)N2CCc3cc(CNS(=O)(=O)c4cccs4)ccc32)c1`: the survival is 74% (inactive).

Regarding `COc1cc(OC)c(NC(=O)N2CCSc3ccccc32)cc1Cl`, the survival was 74% (inactive).

As for `CCc1ccc2oc(C(=O)Nc3ccccc3OC)cc(=O)c2c1`, the survival is 49% (inactive).

Consider `Cc1ccc(C)c(S(=O)(=O)c2nnn3c2nc(N2CCCCC2)c2sccc23)c1`, for which the survival is 60% (inactive).

`CCOC(=O)c1c(NC(=O)/C=C/c2ccc(OCC)c(OC)c2)sc2c1CCC2`: the survival is 56% (inactive).

Consider `COc1ccc(N2CCN(c3nc4ccc(C)cc4n4nnnc34)CC2)cc1`, for which the survival was -5% (active).

Regarding `CCOc1ccc(-n2c(=O)c3c4c(sc3n(Cc3cc(=O)n5cc(Cl)ccc5n3)c2=O)CCC4)cc1`, the survival is 64% (active).

Consider `CCCCCCOc1ccc(/C=C/C(=O)Nc2sc3c(c2C(=O)OC)CCC3)cc1OC`, for which the survival is 69% (inactive).

For the molecule `Cc1ccc(N2CC(NC(=O)Cc3cccs3)CC2=O)cc1C` (centres undefined), the survival was 25% (active).

In the case of `NC(=O)Cn1cc(F)c(=O)[nH]c1=O`, the survival was 87% (inactive).

Regarding `O=C(Nc1cc2c(cc1C(=O)c1ccccc1)OCCO2)c1ccc(Br)cc1`, the survival is 82% (inactive).

For `Cc1ccc(C(=O)Nc2c(-c3ccccc3)nc3ccccn23)cc1C`, the survival is 34% (active).

In the case of `CN=C1SC(CC(=O)NC)C(=O)N1C` (centres undefined), the survival was 86% (inactive).

For the molecule `Cc1ccc(NC(=O)c2ccc(NC(=O)CCS(=O)(=O)c3cccs3)cc2)cc1F`, the survival was 81% (inactive).

As to `CCn1c(NCc2ccc(OC)c(OC)c2)nc2ccccc21`, the survival is 116% (inactive).

As to `CC1CCN(c2nc(N3CCCCC3)nc(N3CCCCC3)n2)CC1`, the survival is 62% (inactive).

`CCc1ccc(-n2nc(C)c3c(C)cc(=O)n(CC(=O)Nc4cc(Cl)ccc4OC)c32)cc1`: the survival was 52% (active).

`CC(=O)c1ccc(N2CCN(c3ncnc4c3nc3n4CCCC3)CC2)cc1`: the survival was 75% (inactive).

As for `O=C(Nc1cccc(C(F)(F)F)c1)C1CCN(S(=O)(=O)c2cccc3nsnc23)CC1`, the survival was 81% (inactive).

For `COc1ccc(NC(=O)Cn2ncc3c(C)n(Cc4cccc(Cl)c4)c(C)c3c2=O)cc1`, the survival was 92% (inactive).

As to `COc1ccc(NC(=O)CSc2ccc3nc(-c4ccccc4)cn3n2)cc1OC`, the survival is 113% (inactive).

As for `CC1CCC(N2CC(=O)N(C3CCCCC3)C(c3ccc(F)cc3)C2=O)CC1` (centres undefined), the survival is 82% (inactive).

On to `Cc1c(-c2nsc(NC(=O)c3ccccc3)n2)nnn1-c1ccc(C(F)(F)F)c(Cl)c1`, for which the survival is 86% (inactive).

With `O=C(Cn1c(=O)c2cccn2c2ccccc21)Nc1cc(F)ccc1F`, the survival was 44% (inactive).

`Fc1cccc(-c2nnn3c2nc(NC2CCCCC2)c2ccccc23)c1`: the survival is 59% (inactive).

As for `Cc1c(Cl)cccc1NC(=O)CCS(=O)(=O)c1cccc2nsnc12`, the survival was 78% (inactive).

`COc1cc(OC)c(C2C(C(=O)Nc3ccccc3)=C(C)Nc3ncnn32)cc1OC` (centres undefined): the survival was 72% (inactive).

For `CCCCn1c(SCC(=O)NCc2ccc(C)cc2)nc2c(sc3ccccc32)c1=O`, the survival is 89% (inactive).

As for `O=C1C(c2ccc(F)cc2)N(Cc2ccccc2Cl)C(=O)CN1C1CCCCC1` (centres undefined), the survival was 81% (inactive).

Consider `O=C(CNCc1ccccc1F)Nc1ccc(N2CCCC2)cc1`, for which the survival is 102% (inactive).

On to `COc1ccc(C2c3c(oc4ccc(F)cc4c3=O)C(=O)N2Cc2ccc3c(c2)OCO3)cc1` (centres undefined), for which the survival was 59% (inactive).
